# In PubChem BioAssay AID602481 (Broad Institute, 2012):
# Several values for one entry are separate records, joined by “and”; a condition that tells them apart may be missing. Identical values can stand only once. In all, about 360,000 compounds went through this assay and about 340 (0.094%) were called active. Rule as the data show it: active = inhibition above about 40%; inconclusive = no clear call, values can overlap the other calls; inactive = below that. The full list was thinned out, with actives kept by preference. Some structures have more than one record in an assay (separate samples or runs), and their calls can disagree.
# System: 7,8-diaminopelargonic acid synthase BioA (Mycobacterium tuberculosis)
# Assay: M. tuberculosis BioA enzyme inhibitors, primary screen, biochemical, plate reader, single point, HTS (AID 602481)
# Details: purified M. tuberculosis BioA enzyme, at 9.99 µM, stronger effect = higher value
row,SMILES,inhibition
1,CC(C)n1cnc2c(NCc3ccccc3)cc(OCC3CCN(C)CC3)cc21,5.28% (inactive)
2,CC(=NNC(=O)c1ccncc1)c1ccc(Cl)c(Cl)c1,-0.685% (inactive)
3,CC(=O)N(C)C[C@@H]1Oc2ncc(C#Cc3ccccn3)cc2C(=O)N([C@@H](C)CO)C[C@@H]1C,-5.71% (inactive)
4,C[C@H](CO)N1C[C@H](C)[C@@H](CN(C)S(=O)(=O)c2ccccc2)OCCCC[C@H](C)Oc2ccc(NC(=O)NC3CCCCC3)cc2C1=O,-0.429% (inactive)
5,CN1c2ccc(-c3ccccc3F)cc2[C@H]2[C@H](CCN2C(=O)Cc2ccccn2)[C@H]1CO,6.26% (inactive)
6,COCC#Cc1cnc2c(c1)C(=O)N([C@H](C)CO)C[C@H](C)[C@H](CN(C)Cc1ccc(-c3ccccc3)cc1)O2,-2.84% (inactive)
7,O=c1[nH]c(N2CCN(Cc3ccc4c(c3)OCO4)CC2)nc2c1CCCC2,71.1% (active)
8,O=C(C[C@@H]1C=C[C@@H](NC(=O)c2ccccn2)[C@@H](CO)O1)NCc1cc(F)cc(F)c1,-2.07% (inactive)
9,CC(C)NC(=O)Nc1ccc2c(c1)C(=O)N([C@H](C)CO)C[C@H](C)[C@@H](CN(C)S(C)(=O)=O)OCCCC[C@@H](C)O2,-1.93% (inactive)
10,CC(=O)OCC(=O)C1(O)CCC2C3CC(C)C4=CC(=O)CCC4(C)C3C(O)CC21C (configuration not stated),-0.825% (inactive)
11,CO[C@H]1CN(C)C(=O)c2ccc(NC(C)=O)cc2OC[C@@H](C)NC[C@H]1C,-1.23% (inactive)
12,Cc1ccc(S(=O)(=O)N(C)C[C@@H]2Oc3c(NC(=O)NC(C)C)cccc3C(=O)N([C@H](C)CO)C[C@H]2C)cc1,-1.17% (inactive)
13,O=C(Cn1ncc2c3ccccc3n(Cc3ccccc3)c2c1=O)NCc1ccccn1,-3.36% (inactive)
14,COCCNC(=O)C[C@H]1CC[C@@H]2[C@H](COc3ccc(NC(=O)Nc4cccc(F)c4)cc3C(=O)N2C)O1,44.7% (active)
15,CCC(=O)N1[C@H](CO)[C@@H]2c3ccccc3N(S(=O)(=O)c3ccccc3C)C[C@@H]21,-6.45% (inactive)
16,C[C@@H]1CN([C@H](C)CO)C(=O)c2cc(NC(=O)Nc3ccc(F)cc3)ccc2O[C@@H]1CN(C)Cc1ccc(Cl)c(Cl)c1,-0.852% (inactive)
17,CC(C)NC(=O)N(C)C[C@@H]1Oc2ccc(NC(=O)C3CC3)cc2C(=O)N([C@@H](C)CO)C[C@H]1C,-0.507% (inactive)
18,COc1cccc(S(=O)(=O)N[C@H]2C=C[C@H](CC(=O)NCc3ccc(Cl)cc3)O[C@@H]2CO)c1,-1.44% (inactive)
19,CN1C(=O)c2cc(NC(=O)Nc3ccccc3F)ccc2OC[C@H]2O[C@@H](CC(=O)Nc3cccc(Cl)c3)CC[C@@H]21,4.99% (inactive)
20,O=C(Cc1ccccc1)N1C[C@H]2[C@@H](c3ccccc31)[C@H](CO)N2C(=O)C1CCOCC1,-4.05% (inactive)
21,Cc1noc(C)c1S(=O)(=O)Nc1ccc2c(c1)C(=O)N([C@H](C)CO)C[C@H](C)[C@H](CN(C)C(=O)NC1CCCCC1)OCCCC[C@H](C)O2,-0.981% (inactive)
22,O=C(Nc1ccc2c(c1)OCO2)N[C@H]1CC[C@H](CCNC(=O)C2CCC2)O[C@@H]1CO,5.56% (inactive)
23,O=C(CSc1nnc(-c2ccncc2)n1C1CCCCC1)Nc1ccccc1,-0.812% (inactive)

row,SMILES,inhibition
1,COc1ccc(NC(=O)N(C)C[C@H]2OCCCC[C@@H](C)Oc3ccc(NC(=O)Nc4ccc5c(c4)OCO5)cc3C(=O)N([C@H](C)CO)C[C@@H]2C)cc1,-1.28% (inactive)
2,Cn1c(=O)c2c(nc(OCc3cccnc3)n2Cc2ccccc2)n(C)c1=O,69.8% (active)
3,C[C@@H]1CN([C@@H](C)CO)C(=O)c2cc(/C=C/c3ccccc3)cnc2O[C@@H]1CN(C)C(=O)CN(C)C,-0.866% (inactive)
4,C/C=C/c1ccc2c(c1)O[C@@H](CN(C)S(C)(=O)=O)[C@@H](C)CN([C@H](C)CO)S2(=O)=O,3.09% (inactive)
5,CN1C(=O)c2cc(NS(=O)(=O)c3ccc(F)cc3)ccc2OC[C@@H]2O[C@@H](CC(=O)O)CC[C@H]21,0.387% (inactive)
6,C=C(C)CSc1nc(N)c2c3c(sc2n1)CCC3,54.5% (active)
7,CC=Cc1ccc2n(c1=O)C[C@@H]1[C@@H](CO)[C@H](C(=O)N3CCc4ccccc4C3)N(C(=O)C3CCC3)[C@H]21 (mixture of isomers),0.815% (inactive)
8,CCOC(=O)N1CCN(Cc2nc3c(c(=O)n(C)c(=O)n3C)n2Cc2ccccc2)CC1,4.21% (inactive)
9,C[C@H](CO)N1C[C@H](C)[C@@H](CN(C)C)Oc2ccc(NS(=O)(=O)c3cccs3)cc2C1=O,2.81% (inactive)
10,CC(C)NC(=O)N1CCCCN2[C@@H](CO)[C@@H](c3ccc(C#C[C@@H](C)O)cc3)[C@@H]2C1,2.83% (inactive)
11,Cn1nccc1/C=N\NC(=O)c1ccc(Cl)cc1,69.1% (active)
12,CCCC(=O)Nc1ccc2c(c1)OC[C@@H](C)N(Cc1ccccc1F)C[C@@H](C)[C@H](OC)CN(C)C2=O,-3.54% (inactive)
13,CCC(=O)Nc1ccc2c(c1)OC[C@@H](C)N(Cc1ccccn1)C[C@H](C)[C@@H](OC)CN(C)C2=O,0.9% (inactive)
14,COc1ccc(NC(=O)Nc2ccc3c(c2)[C@H]2C[C@H](CC(=O)NC4CCCCC4)O[C@H](CO)[C@H]2O3)cc1,0.43% (inactive)
15,CCCN1[C@H](C(=O)N2CCOCC2)[C@@H](CO)[C@@H]2Cn3c(ccc(/C=C/c4ccccc4)c3=O)[C@@H]21,-3.1% (inactive)
16,Cc1ccc(S(=O)(=O)Nc2ccc3c(c2)CC(=O)N([C@@H](C)CO)C[C@H](C)[C@H](CN(C)Cc2ccc(C(=O)Nc4ccccc4N)cc2)O3)cc1,-1.91% (inactive)
17,CC(C)(C)C1CCc2c(sc3nc(SCC(N)=O)nc(N)c23)C1 (configuration not stated),7.83% (inactive)
18,CC(C)CC#Cc1cnc2c(c1)C(=O)N([C@@H](C)CO)C[C@H](C)[C@@H](CN(C)Cc1ccccc1C(=O)O)O2,-0.715% (inactive)
19,C[C@@H]1CN([C@@H](C)CO)C(=O)c2cccc(NS(=O)(=O)c3ccc(F)cc3)c2O[C@H]1CN(C)S(=O)(=O)c1cccs1,-1.23% (inactive)
20,C[C@H](CO)N1C[C@H](C)[C@H](CN(C)Cc2cccc(C(=O)O)c2)Oc2ncc(-c3ccccc3F)cc2C1=O,-3.23% (inactive)
21,CC(=O)Nc1ccccc1-c1cn(CC(=O)N2CCOCC2)nn1,-2.47% (inactive)
22,O=C(C[C@H]1CC[C@H](NC(=O)c2ccc3c(c2)OCO3)[C@H](CO)O1)NCc1ccc(Oc2ccccc2)cc1,2.15% (inactive)
23,Cc1n[nH]c(=O)n1-c1ccc(Oc2ccccc2)cc1,-2.98% (inactive)

row,SMILES,inhibition
1,O=C(CSc1n[nH]c(-c2cccnc2)n1)Nc1ccc(Cl)cc1,16.3% (inactive)
2,C[C@@H]1CN([C@@H](C)CO)C(=O)c2c(c3ccccc3n2C)-c2ccccc2CO[C@H]1CN(C)S(=O)(=O)c1cccs1,-2.08% (inactive)
3,Cc1c(OC(C)C(=O)N[C@@H](Cc2ccccc2)C(=O)O)ccc2c3c(c(=O)oc12)CCCC3 (some centres not stated),0.433% (inactive)
4,O=C(C[C@@H]1C=C[C@@H](NC(=O)C2CC2)[C@H](CO)O1)NCCCN1CCOCC1,-6.18% (inactive)
5,C[C@@H]1CN([C@@H](C)CO)C(=O)c2cc(C#C[C@@H](C)O)cnc2O[C@H]1CN(C)CC1CCOCC1,-0.205% (inactive)
6,C[C@H]1CN([C@@H](C)CO)S(=O)(=O)c2ccc(C#Cc3ccccc3)cc2O[C@H]1CN(C)S(=O)(=O)c1cn(C)cn1,0.612% (inactive)
7,CC(=O)O[C@]1(C(C)=O)CC[C@H]2[C@@H]3C=C(C)C4=CC(=O)CC[C@]4(C)[C@H]3CC[C@@]21C,13.2% (inactive) and 51.3% (active)
8,CC(C)NC(=O)Nc1cccc2c1O[C@@H](CN(C)Cc1ccc(C(=O)O)cc1)[C@@H](C)CN([C@H](C)CO)C2=O,-3.95% (inactive)
9,O=C(C[C@@H]1C[C@@H]2c3cc(NC(=O)C4CCC4)ccc3O[C@@H]2[C@@H](CO)O1)NCc1ccccc1,-1.79% (inactive)
10,C[C@H]1CN([C@@H](C)CO)C(=O)CCCn2nncc2CO[C@H]1CN(C)Cc1cccc(C(=O)O)c1,-5.89% (inactive)
11,Cc1ccc(Cc2c(C)nc3nc(SCC(=O)NCCN4CCOCC4)nn3c2C)cc1,53.9% (active)
12,C[C@H](CO)N1C[C@H](C)[C@@H](CN(C)CC2CCCCC2)Oc2ccc(NS(=O)(=O)c3cccs3)cc2CC1=O,3.51% (inactive)
13,O=C(C1CCCC1)N1[C@H](CO)[C@@H]2c3ccccc3N(S(=O)(=O)c3ccccc3)C[C@@H]21,6.11% (inactive)
14,CCC(=O)N1C[C@@H](C)[C@@H](OC)CN(C)C(=O)c2ccc(NC(=O)C3CCCCC3)cc2OC[C@H]1C,-0.504% (inactive)
15,CC(=O)c1ccc(N2CCN(C(=O)c3ccc4nc[nH]c4c3)CC2)cc1,57% (active)
16,C/C=C/c1cnc2c(c1)C(=O)N([C@H](C)CO)C[C@@H](C)[C@H](CN(C)Cc1cccc(C(=O)O)c1)O2,0.203% (inactive)
17,CC(=O)N1[C@H](C(=O)N(C)C)[C@@H](CO)[C@@H]2Cn3c(ccc(-c4ccccc4)c3=O)[C@@H]21,-1.69% (inactive)
18,COc1ccc(C(=O)N(C)Cc2ccc(OC)c(OC)c2OC)cc1S(=O)(=O)N1CCOCC1,-0.32% (inactive)
19,CN(C)C(=O)C[C@H]1C=C[C@@H](NC(=O)c2ccc(F)cc2)[C@@H](CO)O1,-0.406% (inactive)
20,C[C@H]1CN([C@@H](C)CO)C(=O)c2cc(Br)cnc2O[C@H]1CN(C)CC1CCCC1,-0.484% (inactive)
21,CO[C@@H](CN(C)S(=O)(=O)c1ccc(C)cc1)[C@@H](C)CN([C@@H](C)CO)S(=O)(=O)c1cccc(Cl)c1,-0.469% (inactive)
